This is an account of results in ChEMBL document CHEMBL3988442, “University of Dundee, Small-Polar-MMV Screening Library” (2021).

Molecules are shown by their SMILES. Screen size: about 48,000 compounds; about 13,000 (27%) showed an effect of 50% or more. The list shows a part of the results.

This experiment deals with Wolbachia pipientis. Description: Anti-Wolbachia Cell-Based Screen. The format is functional. Set-up: scale not given: in the data most compounds retested in dose-response had high values. The settings on record: 5 µM.
Consider `COCCNc1ccccc1CNC(=O)NCc1nc(C)c(C)s1`, for which the “Percent Effect” value is listed as -3.267%.

For `Cc1ccc(F)c(N2CCCC(NS(=O)(=O)CCCF)C2=O)c1` (configuration not stated), the “Percent Effect” value is given as -1.757%. With `CCOc1ccccc1C(=O)N1CCn2c(nnc2C(F)(F)F)C1`, the “Percent Effect” value is -4.293%. As to `NC(=O)Cn1ccc(NC(=O)C2(c3cccc(Cl)c3)CC2)n1`, the “Percent Effect” value is reported as -4.273%. The result for `CCOCc1nc2c(c(N(C)Cc3nonc3C)n1)CCNCC2` reads 2.534%; that for `COc1c(C)cnc(CNC(=O)CCOCc2ccccc2)c1C`, 7.332%; that for `CC(C)COC[C@@H]1CC[C@H]2[C@H](CCN2C(=O)c2ccncc2F)O1.O=C(O)C(F)(F)F`, 105.1%.

As for `Cc1cc(SCC(=O)O)nc2nn(CC(F)F)c(C)c12`, the “Percent Effect” value was found to be 120.4%. In the case of `CCOC(=O)NC(CNC(=O)c1cccc(C)n1)CC(C)C` (configuration not stated) it was -0.9976%; in that of `O=C(O)c1ccccc1-c1ccc(CN2CCC(CO)C2)cn1` (configuration not stated), 95.58%.

For `Cc1ccc(N2CCCC(NCc3ccc(Cl)o3)C2)nn1` (configuration not stated), the “Percent Effect” value worked out at 93.48%. The result for `CC(C)(C)C(=O)N1C[C@@H](F)[C@@H](OCc2nc3ncccc3[nH]2)C1` reads -11.47%; that for `O=C(O)C(F)(F)F.c1cncc(N2CCCn3nnc(COCC4CC4)c3C2)c1`, 122.7%. In the case of `CC(C)(C)CC(=O)N1CCCC2(CC(C(=O)Nc3ccccc3)=NO2)C1` (configuration not stated) it was 98.19%.

As for `COc1ccc2cc(CNc3c(C)nn(C(C)C)c3C)ccc2c1`, the “Percent Effect” value was -4.986%.

`COc1nc2c(cc1C(=O)NCCCc1csc(N)n1)CCC2`: the “Percent Effect” value came to -5.437%. The result for `CC(C)c1nc(CN(C)C(=O)C2CC(=O)N(Cc3ccncc3)C2)cs1` (configuration not stated) reads 6.051%. The result for `Cc1noc(C)c1CN1CCc2ncnc(-c3ccc(F)cc3)c2CC1.O=C(O)C(F)(F)F` reads 85.48%. The result for `CC(=O)N1CCCc2sc(C(=O)Nc3ccc(C)nc3)nc21` reads -6.006%; that for `Cc1ccc(CNC(c2cccc(F)c2)c2nccn2C)o1.Cl` (configuration not stated), -1.716%. As for `Cc1c(C(C)NC2CCN(C(C)C)CC2)cnn1-c1ccc(F)cc1F` (configuration not stated), the “Percent Effect” value is recorded as -0.2198%. As for `COc1ccc2c(c1)CCCN(C(=O)NCC1CCCO1)C2` (configuration not stated), the “Percent Effect” value is 114.2%. For the compound `Cc1cnn(CC2CCCN2C(=O)CCc2ccco2)c1` (configuration not stated), the “Percent Effect” value was 108.9%. In the case of `Cc1cc(C(=O)N2CC(=O)Nc3cnccc32)c(Cl)cc1F` it was -6.598%; in that of `Cc1ccc(CNCc2ccc(N3CCC(CO)CC3)nc2)c(C)c1.Cl`, 6.349%. In the case of `Cc1ccc(F)c(OC2(C(=O)O)CCN(C(=O)c3ccccc3)CC2)c1` it was -18.21%; in that of `Cc1nc(COCC2CN(C(N)=O)Cc3nccn3C2)cs1.O=C(O)C(F)(F)F` (configuration not stated), 114.2%. The result for `CCN(CC)CCn1ccnc1-c1cccc(O)c1` reads 9.33%; that for `COc1ccccc1C1CNC(=O)c2nc(-c3nccn3C)[nH]c2C1` (configuration not stated), 6.875%; that for `CC(C)CN1CCCn2nc(CNC(=O)c3cccnc3O)cc2C1`, -4.035%.

As for `Cc1cc(C)c(CNC(=O)NCc2nnc3n2CCCC3)c(=O)[nH]1`, the “Percent Effect” value was -2.933%. The result for `CCSc1ccc(C(=O)N2CCC3(CCC(=O)N(C)C3)CC2)s1` reads 103.4%; that for `CCc1nccn1C1CCCN(C(=O)c2ccn(-c3ccccc3)n2)C1` (configuration not stated), -25.66%. With `CCN1CC(C(=O)NC(C)(C)CC)CC1=O` (configuration not stated), the “Percent Effect” value is listed as -10.63%. Turning to `COc1ccc(CC(=O)N2CCCC(Cn3cc(CN)nn3)C2)cc1` (configuration not stated), the “Percent Effect” value was determined as -29.22%.

As for `CNC(=O)c1cnc(/C=C/c2cc(OC)c(OC)c(OC)c2)s1`, the “Percent Effect” value stood at 2.96%. The result for `Cc1cc(NC(N)=O)ccc1C(=O)N(C)C` reads 10.57%.

Take `Cc1ccnc(N2CCCC(c3nccn3C(C)C)C2)n1` (configuration not stated): the “Percent Effect” value turned out to be 2.014%.

In the case of `O=C(CC1CCCC1)N1C[C@@H]2CN(Cc3ccoc3)CCO[C@@H]2C1`, the “Percent Effect” value was -9.792%. In the case of `Cc1cc(N2CCCC(c3[nH]ncc3Cc3ccccc3)C2)nc(N)n1` (configuration not stated) it was 51.86%; in that of `O=C(NC1=NCCCN1c1ccc(Cl)cc1)c1cccc(Cl)c1`, 17.77%; in that of `CCc1nc(C)sc1CNC1CCN(Cc2ccccc2)C1` (configuration not stated), -80.76%. Turning to `CO[C@H]1CN(S(=O)(=O)c2ccccc2F)C[C@@]12CCCO2`, the “Percent Effect” value is reported as 166.4%. In the case of `O=C(O)C(F)(F)F.O=c1ccc2c([nH]1)CCC(NCc1ccc3c(c1)OCO3)C2` (configuration not stated) it was 106.8%; in that of `O=C(NCC(O)c1ccc(F)c(F)c1)c1ccccc1F` (configuration not stated), -40.57%.

`O=C(CCc1ccsc1)NCC1CCN(c2ccccc2)C1` (configuration not stated): the “Percent Effect” value is recorded as -7.68%. In the case of `Cc1[nH]c2ccc(Cl)cc2c1CCNc1ncnc2c1CCNC2` it was 12.31%; in that of `N#CC1COCCN1S(=O)(=O)c1ccc2ccccc2c1` (configuration not stated), -7.007%; in that of `COc1ccc2c(c1)CC(NCc1cccc(CO)c1)CC2` (configuration not stated), -7.175%.

As to `O=C(c1ccco1)N1CCC(CSCc2ccco2)CC1`, the “Percent Effect” value was determined as -5.267%. In the case of `CCOCC1CCN(C(=O)Nc2ccc3c(c2)CCCN3C)C1` (configuration not stated) it was -6.058%; in that of `CC1CCCN(Cc2coc(-c3cccc(F)c3)n2)C1` (configuration not stated), -1.096%. The result for `COc1ccc2c(c1)OC1(CCN(Cc3ccccc3C)CC1)CC2=O` reads 114.8%. Consider `COCc1cc(CC2(NCc3ccccc3Cl)COC2)no1`, for which the “Percent Effect” value is given as -15.27%. The result for `CCCc1nc(C)cc(N2CCC3(CCC(=O)N(CC4CC4)C3)CC2)n1` reads 5.96%. Consider `O=C(C1CCCC1)N1CCC(C2CCN(Cc3ccc(Cl)cc3)C2)CC1` (configuration not stated), for which the “Percent Effect” value is reported as 14.43%.

For `COCCCNC(=O)C1CCN(CC2(O)CCC(C)CC2)CC1` (configuration not stated), the “Percent Effect” value is given as -1.754%.
